NadD block: inhibitors of Staphylococcus aureus NadD; purified NadD enzyme, colorimetric absorbance read-out; inhibition, % at 20 µM; actives 0.78% (n = 360,000); AID 602399; in the data active = inhibition above about 26%
GRIN3A LBD mod: modulators (binders) of human NR3A ligand-binding domain; NR3A LBD differential scanning fluorimetry, Tm shift; 0% = protein alone, 100% = glycine-bound protein; Tm shift relative to glycine control, % at 25 µM; actives 2.5% (n = 340,000);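 active = melting temperature shift of at least 10% of the positive control shift, at one fixed dose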
Vif inh: HIV Vif inhibition; HEK293T cells, Vif self-association by quenched fluorescence, imaging, 24 h; actives 0.35% (n = 340,000); inhibition, % at 7.49 µM; AID 602346; in the data active = inhibition above about 50%, passing the limit was not always enough
SKN-1 block: C. elegans SKN-1 inhibition; AID 624304; actives 0.49% (n = 360,000); inhibition, % at 21.8 µM; C. elegans VP596 Pgst-4::GFP/RFP ratio, acrylamide-induced, 24 h;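 active = interference check ratio from 0.5 to 1.5 plus GFP to RFP signal ratio inhibition reaching or exceeding a fixed threshold, cut at about 30% in these data, passing the limit was not always enough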
SMARCA2 act: activators of SMARCA2 function; MG213 cells, MMTV-luciferase reporter, dexamethasone, overnight; activation, % at 9.1 µM; AID 652017; actives 1% (n = 370,000); in the data active = activation above about 7.8%;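 also: 0% = vehicle wells and 100% = reference activator wells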
esBAF inh: inhibitors of esBAF chromatin remodeling in mouse ES cells | AID 602393 | Bmi1-luciferase knock-in reporter, 24 h; 100% = twice the neutral-well signal | reporter increase, % at 12.5 µM | actives 2% (n = 350,000); in the data active = activation above about 40%;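 also: 0% = median of the plate's neutral control wells and 100% = double that signal; a rise in the Bmi1 reporter signal indicates esBAF inhibition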
* marks the source's active call; other numbers are inactive results; ? = inconclusive; · = no result shown. The list is not random: actives were taken first. Their share in the collection is about 5.2%.

SMILES | NadD block | GRIN3A LBD mod | Vif inh | SKN-1 block | SMARCA2 act | esBAF inh
O=C(Nc1ccc(-c2cn3ccsc3n2)cc1)C1COc2ccccc2O1 (stereo unspecified) | 9 | 24* | · | 36* | -1 | -9
Nc1c(C(=O)Nc2ccc3c(c2)OCCO3)nnn1Cc1ccc(F)cc1 | -3 | 3 | 5 | -3 | 4 | 96*
CN1C(=O)c2cc(NS(=O)(=O)c3ccc(Cl)cc3)ccc2OC[C@H]2O[C@@H](CC(=O)N3CCc4ccccc4C3)CC[C@@H]21 | · | · | · | · | · | 6
CC(C)C#Cc1cnc2c(c1)C(=O)N([C@@H](C)CO)C[C@@H](C)[C@H](CN(C)C(=O)Nc1ccccc1F)O2 | · | · | · | · | · | 2
Oc1cccc(N2CCN(c3cccc(O)c3)CC2)c1 | · | · | · | · | 7.8* | ·
Cc1ccc(Nc2nnc(SCC(=O)Nc3ccc(S(=O)(=O)N4CCOCC4)cc3)s2)cc1 | 19 | 33* | -2 | 10 | 0 | 22
CC(C)CN(/C=N/c1sc2c(c1C#N)CCCCC2)CC(C)C | 19 | 2 | · | 11 | -5 | 24
Cc1cc(Cl)c2oc(C(=O)N3CCN(C(=O)c4ccco4)CC3)c(C)c2c1 | -6 | -4 | -8 | 8 | 4 | 52*
O=C(Nc1cccc(-c2ccc(N3CCOCC3)nn2)c1)c1ccc(F)cc1F | 9 | -1 | 2 | 12 | 0 | ·
CCn1c(CCNS(=O)(=O)c2ccccc2Br)nnc1SC | 2 | 0 | 54* | 8 | -4 | 4
CCOC(=O)c1cnn(-c2ccccn2)c1N | 1 | 0 | 5 | 7 | 7.9* | 40
N#Cc1cc2c(=O)n3ccccc3nc2n(-c2ccccc2Cl)c1=O | 7 | 6 | 154* | -3 | -3 | -39
CC(C)C1Nc2ccc(S(N)(=O)=O)cc2C2C=CCC21 (stereo unspecified) | 5 | 2 | -7 | 5 | 6 | ·
O=C(C[C@@H]1C=C[C@@H](NC(=O)C2CC2)[C@H](CO)O1)NCc1ccncc1 | · | · | · | · | · | -6
CCC(CC)c1nnc(NC(=O)c2cccc(S(=O)(=O)N3CCc4ccccc43)c2)s1 | 9 | 1 | -6 | 14 | -4 | -5
CCCN(C)C[C@H]1Oc2cc(-c3cccnc3)ccc2S(=O)(=O)N([C@H](C)CO)C[C@H]1C | · | · | · | · | · | 1
Cc1ccc2nc(-c3ccc(NC(=O)C4CCCO4)cc3)[nH]c2c1 (stereo unspecified) | -3 | 3 | -5 | 8 | 2 | -46
Cc1ccc(OCC(=O)O/N=C(\N)c2ccccn2)cc1C | -10 | 1 | -2 | 11 | 4 | ·
Cc1ccc(-c2[nH]ncc2/C=C(\C#N)C(=O)NC2CCCCC2)cc1 | 2 | -5 | 1 | 59* | -2 | ·
Cc1ccc(NC(=O)CSc2nnc3c(n2)[nH]c2ccccc23)cc1 | -3 | -18 | 18 | -9 | 0 | -5
COCC(=O)n1nc(-c2ccccc2)nc1NCc1ccc(F)cc1 | -4 | 13* | -1 | -33 | 3 | ?
CC(=O)Nc1ccc(Nc2cc(-c3ccccc3)nc3ncnn23)cc1 | 2 | -1 | 7 | -1 | 0 | -8
Cc1ccc(C(=O)CCC(=O)NCc2ccccc2)cc1 | -1 | 51* | -24 | 1 | -1 | 8
C[C@H](CO)N1C[C@H](C)[C@@H](CN(C)S(=O)(=O)c2ccccc2)OCc2ccccc2-c2ccccc2C1=O | · | · | · | · | · | 3
C[C@H]1CN([C@@H](C)CO)C(=O)c2cc(NS(=O)(=O)c3ccccc3)ccc2O[C@@H]1CN(C)C(=O)Nc1ccc(F)cc1 | · | · | · | · | · | 2
SMILES | NadD block | GRIN3A LBD mod | Vif inh | SKN-1 block | SMARCA2 act | esBAF inh
CSc1ccc(C2Nc3ccccc3-c3cc(C)nn32)cc1 (stereo unspecified) | -4 | -12 | 7 | 44* | 0 | 37
COc1ccc(CNC(=O)C2CC(c3ccc(OC)cc3)=NO2)cc1 (stereo unspecified) | -8 | 0 | 2 | -9 | 2 | -4
O=[N+]([O-])c1cccc2ccc(/C=C/c3ccc(C(F)(F)F)cc3)nc12 | -2 | 17* | -1 | 12 | -1 | 5
CCn1c(-c2nonc2NC(=O)c2ccccc2)nc2ccccc21 | -9 | -16 | 2 | 5 | 5 | -3
CC1CCc2nc(NC(=O)Cc3cccs3)sc2C1 (stereo unspecified) | -2 | -3 | -4 | 23 | 3 | 58*
Cc1cc(O)c2c(c1)C(=O)c1cc(O)cc(O)c1C2=O | 0 | 10* | -1 | 7 | -6 | 6
Clc1ccc(Cl)c(-c2nc(-c3ccncc3)no2)c1 | -1 | 1 | ? | 16 | 0 | 39
C/C(=N\NC(=O)C1CC1)c1ccc(NC(=O)c2ccc(Br)o2)cc1 | · | · | · | · | 4 | ·
Cc1cccn2c(=O)c3cc(C#N)c(=N)n(Cc4cccnc4)c3nc12 | -2 | -1 | 17 | 14 | -1 | -1
C[C@@H]1CN([C@H](C)CO)C(=O)c2cc(C#CC3(O)CCCC3)cnc2O[C@@H]1CN(C)Cc1ccccc1 | · | · | · | · | · | -4
O=C(N/N=C/c1ccsc1)c1c[nH]c2ccccc12 | -2 | 31* | -2 | 10 | 2 | ?
CCCCc1c(C)nn(-c2nnc3c4ccccc4n(C)c3n2)c1C | 9 | 1 | · | -17 | -3 | 48*
CCCNC(=O)N1C[C@@H](C)[C@@H](OC)CN(C)C(=O)c2cc(NC(=O)C3CCC3)ccc2OC[C@H]1C | · | · | · | · | · | -4
O=C(N/N=C/c1ccc[nH]1)c1c[nH]c2ccccc12 | -5 | 32* | 2 | -3 | 1 | 13
O=[N+]([O-])c1ccc(NN=Cc2ccc(O)cc2O)nc1 | -2 | 27* | -5 | -5 | -4 | -25
O=[N+]([O-])c1ccc(-c2cnc(SC(c3ccccc3)c3ccccc3)[nH]2)cc1 | 10 | 26* | -6 | 5 | -3 | ·
O=C(c1ccccc1)N1C[C@H]2[C@@H](c3ccccc31)[C@@H](CO)N2Cc1cc(F)ccc1F | · | · | · | · | · | -1
COc1ccc(CN2C(=O)c3ccccc3C2c2nnnn2C(C)C)cc1OC (stereo unspecified) | 0 | · | · | -6 | 7.8* | ·
O=C(Nc1nc2ccc(Cl)cc2s1)c1ccc(Br)o1 | 4 | 9 | -17 | 18 | 4 | 62*
COC(=O)c1ccc(SCC(=O)NC2CCCC2)c([N+](=O)[O-])c1 | -5 | -1 | ? | 12 | -3 | ·
COc1cccc(NC(=O)N[C@H]2CC[C@H](CC(=O)NCc3ccncn3)O[C@H]2CO)c1 | · | · | · | · | · | 2
CC(=O)n1cc(/C=N/NC(=O)c2ccccc2Cl)c2ccccc21 | -3 | -2 | · | -3 | · | 16
Cc1ccc(C(=O)OCc2nc3ccsc3c(=O)[nH]2)o1 | -4 | 0 | · | -12 | 0 | -1
